{"source": "paper PMC10726135", "about": "“HNF4α isoforms regulate the circadian balance between carbohydrate and lipid metabolism in the liver”", "note": "In all, about 18,000 sequences were measured (“log2 normalized intensity”: median about 0.39, highest 2% from about 6.6 on). The sample as a whole holds a higher share of the highest values than the screen did."}
{"molecular_target": "T1, HNF4alpha2 (COS-7 nuclear extract) (Homo sapiens, UniProt P41235 1-474)", "T1 sequence": "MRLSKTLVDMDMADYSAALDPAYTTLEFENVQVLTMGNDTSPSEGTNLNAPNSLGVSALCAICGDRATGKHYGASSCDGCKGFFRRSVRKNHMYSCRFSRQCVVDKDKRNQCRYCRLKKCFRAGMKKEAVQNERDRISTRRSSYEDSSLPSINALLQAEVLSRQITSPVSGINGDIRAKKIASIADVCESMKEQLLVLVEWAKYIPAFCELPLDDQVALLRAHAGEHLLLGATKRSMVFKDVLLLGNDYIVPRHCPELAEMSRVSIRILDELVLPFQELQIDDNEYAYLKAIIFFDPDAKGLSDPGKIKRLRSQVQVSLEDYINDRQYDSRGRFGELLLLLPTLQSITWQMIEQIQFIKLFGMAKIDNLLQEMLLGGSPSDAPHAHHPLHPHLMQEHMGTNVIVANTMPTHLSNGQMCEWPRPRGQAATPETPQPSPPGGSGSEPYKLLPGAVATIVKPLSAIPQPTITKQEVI", "assay": "protein-binding microarray; COS-7 nuclear extract on double-stranded Agilent 4x180k PBM; binding buffer, salt, pH and temperature not given in the material; high values mean tight binding", "conditions": "chain copies: 2; label: 3' end of strand 1 on the slide; dsDNA, one strand shown", "summary_of_the_method": "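Double-stranded oligonucleotides of ~60 nt, representing ~44,000 test sequences in quadruplicate, made up a custom Agilent SurePrint G3 4x180k array. Nuclear extracts from COS-7 cells transiently transfected by CaPO4 with a human HNF4α isoform expression vector were applied, and bound HNF4α was imaged at 2-µm resolution on an Agilent G2565CA scanner. Binding signal refers to the background-corrected, normalized gProcessedSignal output of Agilent software.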", "units": {"binding signal": "log2 normalized intensity"}}
{"sequence": "GAGACAGCTCCACAGCTGGACTTTGGCTGCGCCTAGGGAGATTAGAGTATCGGTCGA", "binding signal": 5.41}
{"sequence": "AAGTGACCCTGGTCTTTGCCCTTTCCTAGAGCCTAGGGAGATTAGAGTATCGGTCGA", "binding signal": 3.39}
{"sequence": "TGCGTGTTATCTATGGAACATGGACTTTGAGCCTAGGGAGATTAGAGTATCGGTCGA", "binding signal": 8.74}
{"sequence": "GCCACCTTGGTGAGAGATTAAACATGCTCTGCCTAGGGAGATTAGAGTATCGGTCGA", "binding signal": 0.469}
{"sequence": "ACTTCAAAGGGTGTTGTGACTACCTGGTTAGCCTAGGGAGATTAGAGTATCGGTCGA", "binding signal": 0.524}
{"sequence": "CCACTGGTGTAAGCTCTGGAGTCCAAAGGTGCCTAGGGAGATTAGAGTATCGGTCGA", "binding signal": 3.79}
{"sequence": "AGGGATTGTTTAGGTACAAAGTCCATTGGAGCCTAGGGAGATTAGAGTATCGGTCGA", "binding signal": 7.7}
{"sequence": "GGCGTGACCCCCACTGCCTGCCTGCCAACTGCCTAGGGAGATTAGAGTATCGGTCGA", "binding signal": 2.89}
{"sequence": "TCCCTCATTAGTAACTCCAGAGATAAGATAGCCTAGGGAGATTAGAGTATCGGTCGA", "binding signal": 0.0683}
{"sequence": "CCTTTTTGGAATGTGTTTGCATGACTCATAGCCTAGGGAGATTAGAGTATCGGTCGA", "binding signal": 1.77}
{"sequence": "AGGGTTCAAACTCCAGCTCTGATACTTTCTGCCTAGGGAGATTAGAGTATCGGTCGA", "binding signal": 3.12}
{"sequence": "AGCACACCTTTTTTTCATGCAAATTTCCGTGCCTAGGGAGATTAGAGTATCGGTCGA", "binding signal": 0.118}
{"sequence": "TATCAGCTCTCCGTGGACTTTGCCCCCTACGCCTAGGGAGATTAGAGTATCGGTCGA", "binding signal": 11.1}
{"sequence": "TTAGATCAGAGGTCTAATTCCCAAGGGTATGCCTAGGGAGATTAGAGTATCGGTCGA", "binding signal": -0.435}
{"sequence": "CCTTTGAGGAGGCCTTTCCTGACCCCTCCTGCCTAGGGAGATTAGAGTATCGGTCGA", "binding signal": 4.34}
{"sequence": "AGTCCTGACCTTGGACTCTGCCCTTGGCCTGCCTAGGGAGATTAGAGTATCGGTCGA", "binding signal": 5.81}
{"sequence": "GGAGACCACTGGTGTAAGCTCTGGAGTCCAGCCTAGGGAGATTAGAGTATCGGTCGA", "binding signal": 0.767}
{"sequence": "CTGGGATGAGATACCCATTCACATGACCTTGCCTAGGGAGATTAGAGTATCGGTCGA", "binding signal": 3.29}
{"sequence": "AAGACAGGGGCTATTTCTGACCTTTGCACCGCCTAGGGAGATTAGAGTATCGGTCGA", "binding signal": 9.65}
{"sequence": "TCCTAGACCTTTGACCTTTATACCTGTACGGCCTAGGGAGATTAGAGTATCGGTCGA", "binding signal": 5.75}
{"sequence": "GACAAAGGTCATTCATGTGCAGGTTGGAATGCCTAGGGAGATTAGAGTATCGGTCGA", "binding signal": 2.77}
{"sequence": "TTAGCAGATAAATCTAGGCCTAGGCATTGAGCCTAGGGAGATTAGAGTATCGGTCGA", "binding signal": -0.468}
{"sequence": "AAGCTCTGGAGTCCAAAGGTCAGCAAGCCTGCCTAGGGAGATTAGAGTATCGGTCGA", "binding signal": 7.73}
{"sequence": "TCCACAGTCAAGGCCAAAGGTTAAAAATAAGCCTAGGGAGATTAGAGTATCGGTCGA", "binding signal": 3.7}
{"sequence": "GCCACCCCCGTTAATTTCTAACCAATGCAGGCCTAGGGAGATTAGAGTATCGGTCGA", "binding signal": 0.623}
{"sequence": "CCAAACAGAACAAAGTCCAGTAAGGACAGTGCCTAGGGAGATTAGAGTATCGGTCGA", "binding signal": 2.51}
{"sequence": "CAGTTTGACCTTTGCATTCTTACCCAAGCCGCCTAGGGAGATTAGAGTATCGGTCGA", "binding signal": 4.4}
{"sequence": "AAACTTATCTTGTGACCTTTGACTCATTATGCCTAGGGAGATTAGAGTATCGGTCGA", "binding signal": 6.43}
{"sequence": "TCCCACTAGGTGGCGCTGTTGACCTTGAAAGCCTAGGGAGATTAGAGTATCGGTCGA", "binding signal": 3.09}
{"sequence": "TCCTGATCTTTGACCTGGAGCATGACCCTTGCCTAGGGAGATTAGAGTATCGGTCGA", "binding signal": 4.86}
{"sequence": "TCATTCCCCTAGTATATTGGCTTGGCTGTGGCCTAGGGAGATTAGAGTATCGGTCGA", "binding signal": 2.58}
{"sequence": "GGGGTCAAAGTCCCCTGAGCTTGAGTCCATGCCTAGGGAGATTAGAGTATCGGTCGA", "binding signal": 5.36}
{"sequence": "TGCCTGCAGGAGAGAGCAAAGTCCACGCATGCCTAGGGAGATTAGAGTATCGGTCGA", "binding signal": 6.29}
{"sequence": "CTCATGTGGTCCTAAGACTGACCTTTGATCGCCTAGGGAGATTAGAGTATCGGTCGA", "binding signal": 10.1}
{"sequence": "CTGCTTGATAGCCATCTGGTGGACTTTGCTGCCTAGGGAGATTAGAGTATCGGTCGA", "binding signal": 5.26}
{"sequence": "TCAGCCTTAACTCAAAAGGCCAAAGTCCAAGCCTAGGGAGATTAGAGTATCGGTCGA", "binding signal": 8.38}
{"sequence": "TGGACAACTGTACTTTGGACTGGGGACCTGGCCTAGGGAGATTAGAGTATCGGTCGA", "binding signal": 5.1}
{"sequence": "CTATGTCAGGCCATTTCACCTTTGCCCTGTGCCTAGGGAGATTAGAGTATCGGTCGA", "binding signal": 6.82}
{"sequence": "CACTGGCTCTGGGGTCAAAGTCCCCTGAGCGCCTAGGGAGATTAGAGTATCGGTCGA", "binding signal": 7.16}
{"sequence": "CATCTACCAGCGTAATTCTGGCTCTTTGAGGCCTAGGGAGATTAGAGTATCGGTCGA", "binding signal": 0.87}
{"sequence": "GAGGAGTGGCCATGATGCCATCTGGTGAAGGCCTAGGGAGATTAGAGTATCGGTCGA", "binding signal": -0.987}
{"sequence": "GGTTGCCCTAGTGACTCTAGGAACCTTTCTGCCTAGGGAGATTAGAGTATCGGTCGA", "binding signal": -0.0376}
{"sequence": "AGGAATTCTGATCTTTGACCTCTCCAGGGTGCCTAGGGAGATTAGAGTATCGGTCGA", "binding signal": 5.99}
{"sequence": "AAGATGGGCATTAGGTGGACAGGGGTGTGTGCCTAGGGAGATTAGAGTATCGGTCGA", "binding signal": 1.78}
{"sequence": "AGAAATCCACACAGCACTGACCTTTGAGAGGCCTAGGGAGATTAGAGTATCGGTCGA", "binding signal": 4.92}
{"sequence": "ATCGCCCTTTGAGGAGGCCTTTCCTGACCCGCCTAGGGAGATTAGAGTATCGGTCGA", "binding signal": 2.78}
{"sequence": "AAGGTCAGCAAGCCTGGAGTTCTGATGTTCGCCTAGGGAGATTAGAGTATCGGTCGA", "binding signal": 0.534}
{"sequence": "CTCTGAGATTCGGTGAGGGATTGTTTAGGTGCCTAGGGAGATTAGAGTATCGGTCGA", "binding signal": 0.957}
